Values without a mark were called inactive. The source made the active and inactive calls. Calls follow the shape of the dose curve; as a rule, active = well fitted curve in the direction sought with a large enough effect in the repeat runs; inconclusive = weak or mixed curves; inactive = flat fitted curve, though single readings scatter.
Assay: qHTS assay to test for compound auto fluorescence at 460 nm (blue) in HepG2 cells (AID 720687)
Conditions: autofluorescence 405/460 nm, 1 h; series mostly up to 91.3 µM
Excerpt: U.S. Tox21 Program National Center for Advancing Translational Sciences [NCATS] NIH Chemical Genomics Center [NCGC] U.S. Environmental Protection Agency [EPA] National Institutes of Environmental Health Sciences [NIEHS] National Toxicology Program [NTP] U.S. Food and Drug Administration [FDA] Tox21 Assay Overview: Compound auto fluorescence often interferes with screening of the compound library against various biological targets and signaling pathways. Some of these compounds may have fluorophoric properties. Such properties may interfere with the assay outputs resulting in false positives and/or negatives. To decrease such complications and ensure the compound activities are relevant in terms of biological response, the Tox21 10K compound library was screened for auto fluorescence. From the fluorophores used as reporter signals in our screening assays, the auto fluorescence equivalencies of compounds against three fluorophores have been evaluated: Triamterene, Fluorescein and Rose Bengal sodium for blue, green and red fluorescence, respectively. The fluorescence intensities were measured using Excitation/Emission wavelengths at 405/460nm, 485/535nm and 540/590nm for blue, green and red labels, respectively. This assay includes the blue fluorescence data.
Tox21 Assay Protocol Summary: 2,000 HepG2 cells in 5 uL of culture medium (MEM containing 10% FBS) per well were dispensed into black wall/clear bottom 1536-well plates using a Multidrop Combi Dispenser (ThermoFisher Scientific, Waltham, MA). The assay plates were incubated overnight at 37 C to allow cell attachment to the well bottom, followed by the transfer of 23 nL compound or DMSO vehicle by a pintool work station (Kalypsys , San Diego, CA). After the assay plates were incubated for 1 hr at 37 C and 5% CO2, fluorescence intensities in the assay plates were measured by an Envision (PerkinElmer, Shelton, CT) plate reader using three labels for measuring blue, green and red fluorescence at […] 460, 535 and 590 nm respectively.
% is scaled to controls: 0 for no effect and ±100 for the full control effect.

SMILES | outcome | fluorescence, % of fluorescent control
O=C1C=CC(=O)O1 | inactive | –
CN1[C@@H]2CC[C@H]1CC(OC(=O)c1c[nH]c3ccccc13)C2 (stereo not given in full) | inactive | –
O=C(O)CN(CCN(CC(=O)O)CC(=O)O)CCN(CC(=O)O)CC(=O)O | inactive | –
Cc1ccsc1C(=CCCN1CCC[C@@H](C(=O)O)C1)c1sccc1C | inactive | –
O=S(=O)(O)C(F)(F)F | inactive | –
Nc1ccc2ccccc2c1S(=O)(=O)O | inactive | –
CCCCCOc1ccc(C2SC(=O)NC2=O)cc1OCC (stereo not given) | inactive | –
CCCCC1CCC(=O)O1 (stereo not given) | inactive | –
C[C@@H]1CN(c2c(F)c(F)c3c(=O)c(C(=O)O)cn(C4CC4)c3c2F)C[C@H](C)N1 | inactive | –
COc1ccccc1OCC(O)COC(N)=O (stereo not given) | – | 0.0352% [at 18.6 µM]
CCOc1ccccc1N | inactive | –
COc1ccc(Nc2ccc(OC)cc2)cc1 | inactive | –
CCN(CC)CCOc1ccc(Cc2ccccc2)cc1 | inactive | –
COC(C)CCO (stereo not given) | inactive | –
CCN(CC)C(=O)N(CC)CC | inactive | –
N#Cc1ccc(C(c2ccc(C#N)cc2)n2cncn2)cc1 | inactive | –
CN(C)CCOc1ccccc1Cc1ccccc1 | inactive | –
COc1cc(N)c(Cl)cc1C(=O)NC1CCN(Cc2ccccc2)CC1 | – | 0.034% [at 18.6 µM]
COc1cc(C)ccc1C(C)C | inactive | –
CCOc1ccc(NC(N)=O)cc1 | inactive | –

SMILES | outcome | fluorescence, % of fluorescent control
CC(=O)Oc1cc(C(C)C)c(OCCN(C)C)cc1C | – | -0.0099% [at 18.6 µM]
Cc1cc2nc(N)sc2cc1C | inactive | –
C[C@]12C(=O)OC(=O)[C@H]1[C@H]1C=C[C@@H]2C1 | inactive | –
Cc1cccc(C)c1NC(=O)CN1CCCCCC1 | inactive | –
NC(=O)Cc1cccc(C(=O)c2ccccc2)c1N | inactive | –
CN1CCN(c2c(F)cc3c(=O)c(C(=O)O)cn4c3c2SCC4)CC1 | inactive | –
CCCCCCCCOC(=O)CCCCCCCCC(=O)OCCCCCCCC | inactive | –
Cc1c(N)cccc1N | inactive | –
CC1CN(c2ccccc2)NC1=O (stereo not given) | inactive | –
CN(C)C(=O)NC1(c2ccccc2)CCN(CCC[C@]2(c3ccc(Cl)c(Cl)c3)CCCN(C(=O)c3ccccc3)C2)CC1 | – | -0.0586% [at 18.6 µM]
Cc1ccc([N+](=O)[O-])c(N)c1 | inactive | –
O=C(O)[C@@H]1CSCN1 | inactive | –
COc1ccc(S(=O)(=O)Nc2nnc(CC(C)C)s2)cc1 | inactive | –
CC(C)CCCCCCc1ccc(OCCOCCO)cc1 | inactive | –
CCOC(=O)[C@H](CCc1ccccc1)N[C@@H](C)C(=O)N1Cc2cc(OC)c(OC)cc2C[C@H]1C(=O)O | inactive | –
CCN(CC)CCNC(=O)COc1ccc(Cl)cc1 | inactive | –
C=CCCC=C | inactive | –
CCC/C=C/CO | inactive | –
OC[C@H]1O[C@@H](O[C@H]2[C@H](O)[C@@H](O)[C@H](O)O[C@@H]2CO)[C@H](O)[C@@H](O)[C@H]1O | inactive | –
CCCCCCOc1ccc(N)cc1 | inactive | –

From PubChem BioAssay (Tox21)
